According to the supplement of paper PMC8728848:
This excerpt belongs to a sample that is enriched for the strongest signals.

Experiments:
Test in all cases: glycan array binding signal (z-score within array); higher = stronger binding
Settings in all cases: glycan notation: IUPAC condensed, linker removed
[1] = biological target: Fuc(a1-2)Gal(b1-3)GlcNAc(b1-2)Man(a1-3)[Fuc(a1-2)Gal(b1-3)GlcNAc(b1-2)Man(a1-6)]Man(b1-4)GlcNAc(b1-4)[Fuc(a1-6)]GlcNAc
Method in brief: (§1)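 Glycan array data came from 3228 arrays in the Consortium for Functional Glycomics database, and only arrays with an available protein sequence were kept. Glycan names were put into IUPAC-condensed notation, and columns mapping to the same glycan were averaged. The binding signal is a within-array Z-score, averaged across arrays of one protein sequence run at different concentrations or buffers and across linkers. A negative Z-score can be read as non-binding.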

[2] = biological target: Fuc(a1-2)Gal(b1-4)GlcNAc(b1-2)Man(a1-3)[Fuc(a1-2)Gal(b1-4)GlcNAc(b1-2)Man(a1-6)]Man(b1-4)GlcNAc(b1-4)[Fuc(a1-6)]GlcNAc
Method in brief: as §1

[3] = biological target: Fuc(a1-2)[Gal(a1-3)]Gal(b1-3)GlcNAc(b1-3)GalNAc
Method in brief: as §1

[4] = biological target: Fuc(a1-2)[Gal(a1-3)]Gal(b1-3)GlcNAc(b1-6)GalNAc
Method in brief: as §1

[5] = biological target: Fuc(a1-2)[Gal(a1-3)]Gal(b1-4)GlcNAc(b1-2)Man(a1-3)[Fuc(a1-2)[Gal(a1-3)]Gal(b1-4)GlcNAc(b1-2)Man(a1-6)]Man(b1-4)GlcNAc(b1-4)[Fuc(a1-6)]GlcNAc
Method in brief: as §1

[6] = biological target: Fuc(a1-2)[GalNAc(a1-3)]Gal(b1-3)GlcNAc(b1-3)GalNAc
Method in brief: as §1

[7] = biological target: Fuc(a1-2)[GalNAc(a1-3)]Gal(b1-4)GlcNAc(b1-3)[Fuc(a1-2)[GalNAc(a1-3)]Gal(b1-4)GlcNAc(b1-6)]GalNAc
Method in brief: as §1

[8] = biological target: Fuc(a1-3)[Gal(b1-4)]Glc6S
Method in brief: as §1

[9] = biological target: Fuc(a1-3)[Gal(b1-4)]GlcNAc(b1-3)GalNAc
Method in brief: as §1

[10] = biological target: Fuc(a1-3)[Gal3S(b1-4)]GlcNAc6S
Method in brief: as §1

[11] = biological target: Fuc(a1-3)[GalNAc(b1-4)]GlcNAc
Method in brief: as §1

[12] = biological target: Gal(a1-3)Gal(b1-3)GlcNAc(b1-2)Man
Method in brief: as §1

[13] = biological target: Gal(a1-3)Gal(b1-3)[Fuc(a1-4)]GlcNAc(b1-2)Man(a1-3)[Gal(a1-3)Gal(b1-3)[Fuc(a1-4)]GlcNAc(b1-2)Man(a1-6)]Man(b1-4)GlcNAc(b1-4)GlcNAc
Method in brief: as §1

[14] = biological target: Gal(a1-3)Gal(b1-4)[Fuc(a1-3)]GlcNAc
Method in brief: as §1

[15] = biological target: Gal(a1-4)Gal(b1-4)GlcNAc(b1-2)Man(a1-3)[Gal(a1-4)Gal(b1-4)GlcNAc(b1-2)Man(a1-6)]Man(b1-4)GlcNAc(b1-4)GlcNAc
Method in brief: as §1

[16] = biological target: Gal(b1-3)GlcNAc(a1-3)Gal(b1-4)GlcNAc
Method in brief: as §1

[17] = biological target: Gal(b1-3)GlcNAc(b1-2)[Gal(b1-3)GlcNAc(b1-6)]Man(a1-6)[Gal(b1-3)GlcNAc(b1-2)Man(a1-3)]Man(b1-4)GlcNAc(b1-4)GlcNAc
Method in brief: as §1

[18] = biological target: Gal(b1-3)GlcNAc(b1-3)Gal(b1-4)GlcNAc
Method in brief: as §1

[19] = biological target: Gal(b1-3)GlcNAc(b1-3)Gal(b1-4)[Fuc(a1-3)]GlcNAc
Method in brief: as §1

[20] = biological target: Gal(b1-3)GlcNAc(b1-3)Gal(b1-4)[Fuc(a1-3)]GlcNAc(b1-6)[Gal(b1-3)GlcNAc(b1-3)]Gal(b1-4)Glc
Method in brief: as §1

[21] = biological target: Gal(b1-3)GlcNAc(b1-6)[Gal(b1-3)]GalNAc
Method in brief: as §1

[22] = biological target: Gal(b1-4)GlcNAc(b1-3)Gal(b1-4)Glc
Method in brief: as §1

[23] = biological target: Gal(b1-4)GlcNAc(b1-3)Gal(b1-4)GlcNAc(b1-3)Gal(b1-4)GlcNAc(b1-3)Gal(b1-4)GlcNAc(b1-2)Man(a1-3)[Gal(b1-4)GlcNAc(b1-3)Gal(b1-4)GlcNAc(b1-3)Gal(b1-4)GlcNAc(b1-3)Gal(b1-4)GlcNAc(b1-2)Man(a1-6)]Man(b1-4)GlcNAc(b1-4)[Fuc(a1-6)]GlcNAc
Method in brief: as §1

Gal6S(b1-3)GlcNAc = biological target: Gal6S(b1-3)GlcNAc
Method in brief: as §1

GalNAc(a1-3)GalNAc = biological target: GalNAc(a1-3)GalNAc
Method in brief: as §1

[24] = biological target: Glc(a1-2)Glc(a1-3)Glc(a1-3)Man(a1-2)Man(a1-2)Man(a1-3)[Man(a1-2)Man(a1-3)[Man(a1-2)Man(a1-6)]Man(a1-6)]Man(b1-4)GlcNAc
Method in brief: as §1

[25] = biological target: GlcA(b1-3)GlcNAc(b1-4)GlcA(b1-3)GlcNAc(b1-4)GlcA(b1-3)GlcNAc(b1-4)GlcA(b1-3)GlcNAc(b1-4)GlcA(b1-3)GlcNAc(b1-4)GlcA(b1-3)GlcNAc(b1-4)GlcA(b1-3)GlcNAc(b1-4)GlcA(b1-3)GlcNAc
Method in brief: as §1

[26] = biological target: GlcNAc(a1-3)Gal(b1-4)GlcNAc
Method in brief: as §1

[27] = biological target: GlcNAc(b1-2)Man(a1-3)[GlcNAc(b1-2)Man(a1-6)]Man(b1-4)GlcNAc(b1-4)GlcNAc
Method in brief: as §1

[28] = biological target: GlcNAc(b1-2)Man(a1-3)[Man(a1-3)[Man(a1-6)]Man(a1-6)][GlcNAc(b1-4)]Man(b1-4)GlcNAc(b1-4)GlcNAc
Method in brief: as §1

B1: Banana lectin (Musa acuminata) (protein)
chain: MNGAIKVGAWGGNGGSAFDMGPAYRIISVKIFSGDVVDGVDVTFTYYGKTETRHYGGSGGTPHEIVLQEGEYLVGMAGEVANYHGAVVLGKLGFSTNKKAYGPFGNTGGTPFSLPIAAGKISGFFGRGGKFLDAIGVYLEPLEHHHHHH
In the case of B1, the “glycan array binding signal (z-score)” value [1] is reported as 0.041, the “glycan array binding signal (z-score)” value [2] is reported as 0.084 and the “glycan array binding signal (z-score)” value [3] is reported as -0.22. The “glycan array binding signal (z-score)” value [4] was -0.374, the “glycan array binding signal (z-score)” value [5] was 0.595 and the “glycan array binding signal (z-score)” value [6] was -0.215. For the same binder, the “glycan array binding signal (z-score)” value [7] was -0.173, the “glycan array binding signal (z-score)” value [8] was -0.211 and the “glycan array binding signal (z-score)” value [9] was -0.268. For the same binder, the “glycan array binding signal (z-score)” value [10] was -0.212, the “glycan array binding signal (z-score)” value [11] was -0.132 and the “glycan array binding signal (z-score)” value [12] was -0.189. The “glycan array binding signal (z-score)” value [13] was 0.245, the “glycan array binding signal (z-score)” value [14] was -0.222 and the “glycan array binding signal (z-score)” value [15] was -0.174. The “glycan array binding signal (z-score)” value [16] was 3.29, the “glycan array binding signal (z-score)” value [17] was 0.504 and the “glycan array binding signal (z-score)” value [18] was -0.264. The “glycan array binding signal (z-score)” value [19] was -0.216, the “glycan array binding signal (z-score)” value [20] was -0.216 and the “glycan array binding signal (z-score)” value [21] was 0.054. For the same binder, the “glycan array binding signal (z-score)” value [22] was -0.22, the “glycan array binding signal (z-score)” value [23] was -0.154 and the “glycan array binding signal (z-score)” value (Gal6S(b1-3)GlcNAc) was -0.197. For the same binder, the “glycan array binding signal (z-score)” value (GalNAc(a1-3)GalNAc) was -0.213, the “glycan array binding signal (z-score)” value [24] was 1.56 and the “glycan array binding signal (z-score)” value [25] was -0.99. The “glycan array binding signal (z-score)” value [26] was 0.842, the “glycan array binding signal (z-score)” value [27] was 0.105 and the “glycan array binding signal (z-score)” value [28] was -0.039.
